# Source: PubChem BioAssay
# The list is not random: actives were taken first. Their share in the collection is about 2.3%.
# CHO-K1 Ca PAM: counter-screen for M1 PAMs: effect in parental CHO-K1 cells | 360,000 compounds, 0.02% hits | activation, % at 3 µM | ATP EC20, Fluo-8 calcium fluorescence; 0% at ATP EC20, 100% at ATP max;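 active = activation above the run cutoff, the mean activation of all test compounds plus 3 SD, cut at about 40% in these data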;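 also: peak over basal fluorescence ratio in a 140 s read after ATP addition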
# M1 antag: antagonists of human M1 muscarinic receptor | AID 588852 | P11229 | inhibition, % at 3 µM | CHO-K1 hM1, Fluo-8 calcium fluorescence, ACh EC80 antagonist | 360,000 compounds, 1.3% hits;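 active = percent inhibition above its own plate's cutoff, namely the mean of that plate's compound wells plus 3 SD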;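 also: peak over basal fluorescence ratio during 140 s after agonist addition; 0% = ACh EC80 plus DMSO and 100% = DMSO alone without agonist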
# Target sequence (P11229 whole entry, looked up): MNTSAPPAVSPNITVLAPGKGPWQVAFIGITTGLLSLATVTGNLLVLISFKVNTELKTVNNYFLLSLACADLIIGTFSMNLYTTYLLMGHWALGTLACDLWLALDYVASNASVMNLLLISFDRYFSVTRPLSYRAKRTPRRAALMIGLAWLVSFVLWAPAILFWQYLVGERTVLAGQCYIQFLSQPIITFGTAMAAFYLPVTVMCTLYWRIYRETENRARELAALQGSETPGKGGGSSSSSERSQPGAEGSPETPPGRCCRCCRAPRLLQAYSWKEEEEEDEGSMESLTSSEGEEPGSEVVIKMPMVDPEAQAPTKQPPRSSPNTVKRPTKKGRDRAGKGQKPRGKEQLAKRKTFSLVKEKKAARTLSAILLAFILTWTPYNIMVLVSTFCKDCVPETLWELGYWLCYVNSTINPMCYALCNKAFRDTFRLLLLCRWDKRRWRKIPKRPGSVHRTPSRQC
# CHO-K1 Ca ag: M1 agonist counterscreen hit in parental CHO-K1 cells. activation, % at 3 µM. AID 602248. 360,000 compounds, 0.48% hits. Fluo-8 calcium fluorescence; scaled to maximal ATP response, vehicle zero; in the data active = activation above about 15%;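 also: untransfected CHO-K1 host cells lacking M1 receptor as counterscreen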
# M1 PAM: human CHRM1 positive allosteric modulation. P11229. CHO-K1 hM1, Fluo-8 calcium fluorescence, ACh EC20; 0% = ACh EC20, 100% = maximal ACh. activation, % at 3 µM. 360,000 compounds, 0.088% hits. AID 588819; in the data active = activation above about 19%, passing the limit was not always enough
# CHRM1 agonist: activates human CHRM1 receptor. P11229. CHO-K1 hM1, Fluo-8 calcium fluorescence, agonist mode; 0% DMSO, 100% acetylcholine EC100. activation, % at 3 µM. 360,000 compounds, 0.33% hits;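 active = activation above the run's mean compound activation plus 3 SD, cut at about 16% in these data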;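 also: peak over basal fluorescence ratio within a 140 s kinetic read after compound addition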
# CHO-K1 Ca antag: M1 antagonist counterscreen hit in parental CHO-K1 cells. AID 602250. inhibition, % at 3 µM. 360,000 compounds, 0.6% hits. ATP-induced calcium, Fluo-8 fluorescence;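 active = inhibition above a per-plate cutoff, the plate's mean sample inhibition plus 3 SD, cut at about 24% in these data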;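 also: 0% = DMSO plus EC80 ATP and 100% = DMSO alone without ATP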
# * = called active by the depositor; x = no result given.
SMILES,CHO-K1 Ca PAM,M1 antag,CHO-K1 Ca ag,M1 PAM,CHRM1 agonist,CHO-K1 Ca antag
CCN(CC)CC1CN(N=Cc2ccc([N+](=O)[O-])o2)C(=O)O1 (centres undefined),10,-10,4,6,-5,4
O=c1c2cc([N+](=O)[O-])ccc2nc2n1CCCC2,7,5,1,3,-5,-6
O=C(Cn1nc(-c2ccccc2)oc1=O)OCC(=O)c1ccccc1,24,-2,0,16,5,14
CC(Sc1nc(N)cc(N)n1)C(=O)NCCC1=CCCCC1 (centres undefined),11,-1,2,2,1,-23
COc1ccccc1C1C(C#N)=C(N)Oc2cc(C)n(Cc3ccccn3)c(=O)c21 (centres undefined),-4,-5,0,11,-3,16
CC(=O)Nc1nonc1NC(=O)COc1ccccc1,12,0,1,2,-4,-10
CCCC(C)(C)C(=O)N1CCC1(C)C(=O)Nc1ccc2c(c1)OCCO2 (centres undefined),16,-12,1,13,-5,-16
Cc1cc2nc(-c3nnnn3-c3c(C)cccc3C)c(=O)[nH]c2cc1C,-11,x,1,x,x,24*
CCOC(=O)c1ccc(N2CCOCC2)c(NC(=O)c2ccc3c(c2)OCO3)c1,-21,3,-1,-2,-5,2
CN1C(=O)N(CC(=O)Nc2sccc2C(N)=O)C(=O)C12CCCCC2,12,6,0,-5,-5,-17
CC1CCN(C(=O)C2CCN(c3nnc(-n4cccc4)s3)CC2)CC1,6,9,1,-10,-5,57*
Cc1ccn(-c2cc(O)c(-n3ccc(C)n3)cc2O)n1,6,-3,0,4,-3,-5
COc1ccc(NC(=O)COC(=O)Cc2ccc(-c3ccccc3)cc2)c(OC)c1,46*,3,5,-6,2,-25
O=S1(=O)CCN(C2CC2)CC1,20,-8,1,3,-2,-15
COc1ccc(CN2CCCC(C(=O)c3ccc(Cl)cc3)C2)cc1Cn1cccn1 (centres undefined),-10,58*,5,-26,-8,-5
O=C(C1CCCC1)N1CCC(CC2CC(c3cccc(Br)c3)=NO2)(C(=O)NCC2CCCCC2)CC1 (centres undefined),22,-6,0,4,-5,-29
CCOC(=O)C1CCCN(Cc2cc(OC)c(O)c(OC)c2)C1 (centres undefined),2,6,0,-15,42*,-1
COc1ccc(NC(=O)C2(C)CCN2Cc2ccc(OC)c3ccccc23)cc1OC (centres undefined),12,-1,0,-2,-7,-12
CC(C)CN1C(=S)SC(C)(C)C1n1oc(=O)n(-c2ccc(Cl)cc2)c1=O (centres undefined),20,51*,1,-30,-8,-13
CC(C)OC(=O)N(C)C[C@@H]1OCc2cn(nn2)CCCC(=O)N([C@@H](C)CO)C[C@H]1C,5,-8,0,1,-3,-1
CC(=O)c1ccc(S(=O)(=O)NCC(=O)Nc2nc3ccccc3[nH]2)cc1,6,-1,1,1,-5,-18
CCN(CC)C(=O)N1CCC(NC(=O)Cc2ccccc2)CC1,-6,-1,0,1,-1,26*
CCOc1ccc(-c2c(C(=O)N/N=C/c3ccc(O)cc3)nnn2-c2nonc2N)cc1,19,-4,1,10,0,-3
Cc1c2cnn(CC(=O)NC3CCCC3)c(=O)c2c(C)n1Cc1ccccc1,-12,-7,4,9,23*,-4
Cc1ccc(OCCOC(=O)c2cc(S(=O)(=O)N3CCCCC3)ccc2N2CCOCC2)cc1,-2,28*,2,-11,-4,19
SMILES,CHO-K1 Ca PAM,M1 antag,CHO-K1 Ca ag,M1 PAM,CHRM1 agonist,CHO-K1 Ca antag
COc1ccc(CNC(=O)CN(Cc2ccccc2)C(=O)CCC(=O)Nc2nccs2)cc1,-6,12,2,-5,-6,-6
O=C(NC(=S)Nc1ccc(S(=O)(=O)N2CCCCC2)cc1)c1ccccc1,-3,-56,0,19*,1,5
COCCN(CCOC)Cc1cc(=O)oc2ccccc12,10,-2,1,4,-2,13
Cc1nc2ccc(NS(=O)(=O)c3ccc(F)cc3F)cc2s1,3,8,10,-7,1,-5
Cc1cc(NC(=O)COC(=O)c2cnccn2)ccc1Br,10,1,3,8,-4,-7
COc1ccc(Cl)cc1C(=O)NCCN(C)C,0,1,0,5,-2,-7
O=C(Nc1cccc(Cl)c1)Nc1nnc(-c2ccncc2)s1,-5,25,11,-10,4,33*
OC(CCN1CC2CCC(CC2)C1)(Cc1ccccc1)c1ccco1 (centres undefined),3,86*,0,-28,-6,-6
O=C(/C=C/c1cn(-c2ccccc2)nc1-c1ccccc1)Nc1ccc(C(=O)O)cc1,2,98*,0,-21,-5,-3
Cc1cccc(-n2c(C)cc(/C=N/n3cnnc3)c2C)c1,16,70*,1,-21,-3,-11
O=C(NCc1ccncc1)c1cccc(Cn2cc(Br)cn2)c1,19,97*,2,-20,-5,-9
CCN(CC(=O)Nc1cc(S(=O)(=O)N2CCCCC2)ccc1Cl)Cc1ccccc1,-5,20,9,-5,0,36*
CC1=NN2C(=N)/C(=C\c3cc(C)n(-c4ccccc4)c3C)C(=O)N=C2S1,-9,0,0,0,-4,9
CC(C)(C)c1ccc(CC(=O)N2CCC2(C)C(=O)Nc2ccc3[nH]ncc3c2)cc1 (centres undefined),-1,11,10,-12,3,2
CCOC1=C2[C@@H](CN(S(=O)(=O)c3ccc(C)cc3)[C@H]2c2ccc(CC)cc2)[C@H]2C(=O)N(c3ccccc3)C(=O)[C@H]2C1,4,-3,0,-3,-5,3
CC(C)(C)OC(=O)N1CCCC(C(=O)Nc2cccc(C(=O)NCCc3ccccc3)c2)C1 (centres undefined),14,-5,8,2,9,-9
CCN(CC)S(=O)(=O)c1ccc(O)c(NC(=O)COc2ccc(S(=O)(=O)N3CCOCC3)cc2)c1,15,9,0,-2,-7,-10
CCN1CCN(c2ncnc3sc(C)c(-c4ccccc4)c23)CC1,-22,29*,2,-16,-11,-13
N#C/C(=C\c1ccc(N2CCOCC2)o1)C(=O)Nc1ccc(O)cc1,3,9,16*,-6,10,5
O=C(Nc1ccc(S(=O)(=O)NCc2ccccc2)cc1)Nc1ccc2c(c1)OCO2,10,27*,10,-12,3,5
COc1ccc(/C=C/C(=O)c2cc(F)ccc2OC(=O)c2ccc(OC)c(OC)c2)cc1OC,15,10,4,0,-6,2
O=C1Nc2ccccc2C(=O)N2[C@H](c3ccccc3)[C@@H]3C(=O)N(Cc4ccccc4)C(=O)[C@@H]3[C@H]12,-13,-8,0,9,23*,-1
